The labels stand for the following.
B1: ENSMUSG00000022095.66|Fam160b2 (ssRNA)
RNA: GGGAGUUCUACAGUCCGACGAUCGCUUCGAUAUCCGCAUGCUAACAACUCCAGGGGCCAGGGAGAUGAACUGCUGUCUUUGAGGCUGGCUAAAAAAACAAUCCAGUCCAGAGAGAUGGGGAGGGGGGGAGCAAGAACCCUGUCUGUUACAUUAGGUAUCAUGGAAGCUGCUAAGACUCGGCAGGUUUCUCCGAGGCUUCACGAACAGUAGUGGAGGAGACAGAGGAGGAGGCUGAGGGGAAGCCCCCUCUUCCUGCUCUACCCUCCUGGAGGCUGUUGCAAAAUUCCCAACUGCCUCCUGGCACUCUUGCGGUCGCACUAGUGUGGAAUUCUCGGGUGUCAAGG
B2: ENSMUSG00000004113.466|Cacna1b (ssRNA)
RNA: GGGAGUUCUACAGUCCGACGAUCGCUUCGAUAUCCGCAUGCUAUGAAGGUUUGUCGCAAAAAUUUAUAUUUAACAGUGUUGAGAGAGAGAGAGAGAGAGCGAGAGAGAGAGAGAUCCAGUCAUGCAACACAAAUGGGAUCUACUUUUAAACAACAGUCCUUUGACUAGUUUGCUGCCUGAAUAAUAUUUACAAACUAAACUUUGGAUUCUGCUCUUGUUUCUACAAUGAUUUUUUGUAUAAAGCAAAGUCCUUGGAUUAAAUAAAAACAACCCAAAAAAAAAAUCAAAAUCAAAACCCAGGAUCUCUUGCGGUCGCACUAGUGUGGAAUUCUCGGGUGUCAAGG
B3: ENSMUSG00000031028.203|Tub|203:207;209:214 (ssRNA)
RNA: GGGAGUUCUACAGUCCGACGAUCGCUUCGAUAUCCGCAUGCUAUCCUUUCUCUUCCCAGUUCCAGAGAUGAAACCCCUCCGAGUUAAUGUAUAAGGUUGGAAACCUUUCAGUAGGGAAUCAGGCAGUUCCCUGUUGAAAGUUGUCUGAGUUUUUGCACACCAUUCUGAUCUGAUGUGGCCUGUGCCUGGCUCCUCUAUGAGGACUUCGAGCUGUGCACAGACCUUAGCAGGACCACUGCACACUUACACACACACACACAGGCAGCCCAAGGGUUCUGGGGCUGGGCUUGGACACGCCCUCCACUCUUGCGGUCGCACUAGUGUGGAAUUCUCGGGUGUCAAGG
B4: ENSMUSG00000061578.408|Ksr2 (ssRNA)
RNA: GGGAGUUCUACAGUCCGACGAUCGCUUCGAUAUCCGCAUGCUAAUCAGUCUCUUCCCGGAGGAAGCAUCCGGGGGAAAUGUAUUCCUUCGCCCUGCAAGGAGCCAAUGGGAAGAGAGGGGACCAUAUAGUUAGAGACAUUCCCUACCCCCCGACCACUGACCCGUCCAGACCCUCGCUUCUUACAAUGCCUCUUCUUCUGCCAGACCAGCCACCUGCCCCACUAACACCAAAUGGCUUCUGUCCCUGCUUCACGUUGCAAAUCCUUCAAGACAGAAGUUUCAGAGGGGAUAGUUCCUUCUAACCUCUUGCGGUCGCACUAGUGUGGAAUUCUCGGGUGUCAAGG
B5: ENSMUSG00000031028.686|Tub (ssRNA)
RNA: GGGAGUUCUACAGUCCGACGAUCGCUUCGAUAUCCGCAUGCUAUAUUUUUGUUCAAAAUUAUCUGGAGUUUUAGACAAACUUGCAAAACUGUGCUUUUAUUAAGUGACUUUUUGAAUAAACUUUUUGGUAUUCUGAAGCAAAUGUAUUUAUUUAUUGGUAUGUGCAAUGACAAACUUGGUAUUUUCCCAUAAUGACAUUAUGUAUGUUGUAGAAUUUAGUGUUUGUCUAAGUACAGACAUGUAUCAACACAUUAAACUUGAACUGUUUGACGGCUGUGUCCUUGGUUUUCAUAGAGAAGAGAACUCUUGCGGUCGCACUAGUGUGGAAUUCUCGGGUGUCAAGG
B6: ENSMUSG00000029636.181|Wasf3 (ssRNA)
RNA: GGGAGUUCUACAGUCCGACGAUCGCUUCGAUAUCCGCAUGCUACACAGCUCUCUUCUCUCCUGUUGUCGGCACAUUUUCAAUUUUAAAAAGUACCUCACAAGAUAAACUUGAUUCAGCCAGUUGCCCGGGCAGAGACCUGACUUCCCCUCUCCUGCCCUGAUCCUUUUUACCAAAUGGCGAUUCCAUAGUCCUGGCUGAGGCAGGGGCUCAAAGUCCAGUGUCUGCUUUGCAAUUCUGGAAGGACAGCUGCUUAUUUAAAUAAGUCUGUGAUAUCCGCAGGCUUGGGUUACAGGGAGGACCUUCUCUUGCGGUCGCACUAGUGUGGAAUUCUCGGGUGUCAAGG
B7: ENSMUSG00000029028.53|Lrrc47|5:9;12:16;18:22;45:49;64:68;70:74;86:90;93:97;118:122;134:139;141:145;147:151;163:168;170:174;191:195;197:201;208:212;214:218;235:2 … (ssRNA)
RNA: GGGAGUUCUACAGUCCGACGAUCGCUUCGAUAUCCGCAUGCUAUGUCACACAAGCAUACGCACACCUGUAGAUCUUUGUAGGUGUAGCAUACCUGUAGGUAUCUGGCACACGCAUACCUGUAGAUGUCACACAAGCACACGAUAUGCUGUAGGUAUCUGGCACACCUGUAGGUGUCACACACGCACACGCACACCUGUGGGUGUCACACACGCACACCUGUAGGUGUCUGUAGCACACGCAUACCUGCAGCACACGCACACCUGUAGAUCUCUAUAGCACACGCACACCUGUAGGGGUCUGUGCUCUUGCGGUCGCACUAGUGUGGAAUUCUCGGGUGUCAAGG
B8: ENSMUSG00000028439.165|Fam219a (ssRNA)
RNA: GGGAGUUCUACAGUCCGACGAUCGCUUCGAUAUCCGCAUGCUAAGCUUAAGGAAAUACAGUGAGCCAAGUGGCUGUAUGAUAUGGUAUGGUAUGGUAUGGUAUGGUAUGGUAUGGUAUGCACAUGUGUGUGCAUGUGUGUGUGCCUGUGUGUGUGCGUGUGCGUGUGUGUAUGUGUGUGCGUGUGUGUGUGUGUGUGUUGUACCCGAGUGUGUGUUGAGCCUAUCUGUCCAGGGAACCAGAUUGGUGUCCGAGAUGAGGAAAUGGCUGUGGCCUGGGAAAUCAGUGAGAGGCCGCUUGGGAAUCUCUUGCGGUCGCACUAGUGUGGAAUUCUCGGGUGUCAAGG
B9: ENSMUSG00000028439.168|Fam219a (ssRNA)
RNA: GGGAGUUCUACAGUCCGACGAUCGCUUCGAUAUCCGCAUGCUAGAGCCAAGUGGCUGUAUGAUAUGGUAUGGUAUGGUAUGGUAUGGUAUGGUAUGGUAUGCACAUGUGUGUGCAUGUGUGUGUGCCUGUGUGUGUGCGUGUGCGUGUGUGUAUGUGUGUGCGUGUGUGUGUGUGUGUGUUGUACCCGAGUGUGUGUUGAGCCUAUCUGUCCAGGGAACCAGAUUGGUGUCCGAGAUGAGGAAAUGGCUGUGGCCUGGGAAAUCAGUGAGAGGCCGCUUGGGAAUGAGAAUGCAGUGGACUGACUCUUGCGGUCGCACUAGUGUGGAAUUCUCGGGUGUCAAGG
B10: ENSMUSG00000028439.169|Fam219a (ssRNA)
RNA: GGGAGUUCUACAGUCCGACGAUCGCUUCGAUAUCCGCAUGCUAAGUGGCUGUAUGAUAUGGUAUGGUAUGGUAUGGUAUGGUAUGGUAUGGUAUGCACAUGUGUGUGCAUGUGUGUGUGCCUGUGUGUGUGCGUGUGCGUGUGUGUAUGUGUGUGCGUGUGUGUGUGUGUGUGUUGUACCCGAGUGUGUGUUGAGCCUAUCUGUCCAGGGAACCAGAUUGGUGUCCGAGAUGAGGAAAUGGCUGUGGCCUGGGAAAUCAGUGAGAGGCCGCUUGGGAAUGAGAAUGCAGUGGACUGAAAGCACCUCUUGCGGUCGCACUAGUGUGGAAUUCUCGGGUGUCAAGG
B11: ENSMUSG00000028439.163|Fam219a (ssRNA)
RNA: GGGAGUUCUACAGUCCGACGAUCGCUUCGAUAUCCGCAUGCUAUCUUCAAGAGCAAGCUUAAGGAAAUACAGUGAGCCAAGUGGCUGUAUGAUAUGGUAUGGUAUGGUAUGGUAUGGUAUGGUAUGGUAUGCACAUGUGUGUGCAUGUGUGUGUGCCUGUGUGUGUGCGUGUGCGUGUGUGUAUGUGUGUGCGUGUGUGUGUGUGUGUGUUGUACCCGAGUGUGUGUUGAGCCUAUCUGUCCAGGGAACCAGAUUGGUGUCCGAGAUGAGGAAAUGGCUGUGGCCUGGGAAAUCAGUGAGAGGCUCUUGCGGUCGCACUAGUGUGGAAUUCUCGGGUGUCAAGG
B12: ENSMUSG00000028439.164|Fam219a (ssRNA)
RNA: GGGAGUUCUACAGUCCGACGAUCGCUUCGAUAUCCGCAUGCUAAGAGCAAGCUUAAGGAAAUACAGUGAGCCAAGUGGCUGUAUGAUAUGGUAUGGUAUGGUAUGGUAUGGUAUGGUAUGGUAUGCACAUGUGUGUGCAUGUGUGUGUGCCUGUGUGUGUGCGUGUGCGUGUGUGUAUGUGUGUGCGUGUGUGUGUGUGUGUGUUGUACCCGAGUGUGUGUUGAGCCUAUCUGUCCAGGGAACCAGAUUGGUGUCCGAGAUGAGGAAAUGGCUGUGGCCUGGGAAAUCAGUGAGAGGCCGCUUCUCUUGCGGUCGCACUAGUGUGGAAUUCUCGGGUGUCAAGG
B13: ENSMUSG00000028439.166|Fam219a (ssRNA)
RNA: GGGAGUUCUACAGUCCGACGAUCGCUUCGAUAUCCGCAUGCUAAGGAAAUACAGUGAGCCAAGUGGCUGUAUGAUAUGGUAUGGUAUGGUAUGGUAUGGUAUGGUAUGGUAUGCACAUGUGUGUGCAUGUGUGUGUGCCUGUGUGUGUGCGUGUGCGUGUGUGUAUGUGUGUGCGUGUGUGUGUGUGUGUGUUGUACCCGAGUGUGUGUUGAGCCUAUCUGUCCAGGGAACCAGAUUGGUGUCCGAGAUGAGGAAAUGGCUGUGGCCUGGGAAAUCAGUGAGAGGCCGCUUGGGAAUGAGAAUCUCUUGCGGUCGCACUAGUGUGGAAUUCUCGGGUGUCAAGG
B14: ENSMUSG00000028439.167|Fam219a (ssRNA)
RNA: GGGAGUUCUACAGUCCGACGAUCGCUUCGAUAUCCGCAUGCUAUACAGUGAGCCAAGUGGCUGUAUGAUAUGGUAUGGUAUGGUAUGGUAUGGUAUGGUAUGGUAUGCACAUGUGUGUGCAUGUGUGUGUGCCUGUGUGUGUGCGUGUGCGUGUGUGUAUGUGUGUGCGUGUGUGUGUGUGUGUGUUGUACCCGAGUGUGUGUUGAGCCUAUCUGUCCAGGGAACCAGAUUGGUGUCCGAGAUGAGGAAAUGGCUGUGGCCUGGGAAAUCAGUGAGAGGCCGCUUGGGAAUGAGAAUGCAGUGCUCUUGCGGUCGCACUAGUGUGGAAUUCUCGGGUGUCAAGG

Whole data set: some 9,900 sequences, median “r (bound/input frequency ratio)” near 0.7, cut for the highest 2% near 6.5. The sample as a whole holds a higher share of the highest values than the screen did.

The target of the experiment is TDP-43 (Homo sapiens, UniProt Q13148 1-414). Kind of experiment: RNA Bind-n-Seq with designed 260-mer pool; 25 mM Tris-HCl, 150 mM KCl, 3 mM MgCl2, BSA (printed 500 mg/mL), 20 units/mL SUPERase IN; pH not stated; 500 nM RNA pool, 1 h, 4 C; TDP-43 5, 50, 500 nM; high values mean tight binding. Conditions: protein: recombinant; tags: SBP (GST cleaved off with PreScission; pGEX-GST-SBP). The gist of the method: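 An in vitro-transcribed pool of 260-nt 3′ UTR oligos (500 nM) was incubated for 1 h at 4 °C with recombinant SBP-tagged TDP-43 at 5, 50 or 500 nM held on streptavidin beads. The buffer contained 25 mM Tris-HCl, 150 mM KCl, 3 mM MgCl2, BSA and SUPERase IN. Biotin-eluted bound RNA was sequenced, and binding, R, is each oligo's normalized read abundance in the bound sample over that in input.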
Chain of TDP-43 (Q13148 whole entry): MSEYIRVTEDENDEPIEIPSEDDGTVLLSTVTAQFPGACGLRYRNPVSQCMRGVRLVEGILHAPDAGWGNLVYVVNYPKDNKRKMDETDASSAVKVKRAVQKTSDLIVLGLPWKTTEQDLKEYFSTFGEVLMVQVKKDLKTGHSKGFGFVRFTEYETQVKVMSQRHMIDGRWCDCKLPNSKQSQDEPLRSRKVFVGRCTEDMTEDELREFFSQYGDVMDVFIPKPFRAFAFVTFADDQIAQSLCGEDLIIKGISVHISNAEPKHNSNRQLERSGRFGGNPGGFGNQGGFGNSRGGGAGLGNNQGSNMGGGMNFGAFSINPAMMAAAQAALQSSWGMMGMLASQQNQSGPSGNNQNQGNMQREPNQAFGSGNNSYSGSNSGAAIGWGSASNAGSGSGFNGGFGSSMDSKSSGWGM
B1: the binding signal was 0.965 R (bound/input frequency ratio).
On to B2, for which the binding signal was 0.589 R (bound/input frequency ratio).
As for B3, the figure is 1.57 R (bound/input frequency ratio); as for B4, 1.09 R (bound/input frequency ratio); as for B5, 0.181 R (bound/input frequency ratio).
To B6 belongs 0.344 R (bound/input frequency ratio); to B7, 0.453 R (bound/input frequency ratio); to B8, 6.33 R (bound/input frequency ratio).
For B9, the binding signal was 7.15 R (bound/input frequency ratio).
As for B10, the binding signal is 6.41 R (bound/input frequency ratio).
To B11 belongs 5.79 R (bound/input frequency ratio).
B12: the binding signal is 8.42 R (bound/input frequency ratio).
For B13, the binding signal is 6.86 R (bound/input frequency ratio).
In the case of B14, the binding signal is 6.28 R (bound/input frequency ratio).

Source of the values: PMC12864922, “TDP-43 directly inhibits mRNA accumulation in neurites through modulation of mRNA stability”.
